# MLLE-PAM2 inh = inhibitors of microRNA-mediated deadenylation, human PABP1 MLLE binding | 360,000 tested, 0.36% active | P11940 | GST-MLLE / FITC-PAM2 fluorescence polarization | AID 588489 | inhibition, % at 20 µM; in the data active means inhibition above about 35%, passing the limit was not always enough;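 further: plate controls were DMSO wells with GST-MLLE for no effect and wells lacking GST-MLLE protein for full effect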
# Target sequence (P11940 whole entry, looked up): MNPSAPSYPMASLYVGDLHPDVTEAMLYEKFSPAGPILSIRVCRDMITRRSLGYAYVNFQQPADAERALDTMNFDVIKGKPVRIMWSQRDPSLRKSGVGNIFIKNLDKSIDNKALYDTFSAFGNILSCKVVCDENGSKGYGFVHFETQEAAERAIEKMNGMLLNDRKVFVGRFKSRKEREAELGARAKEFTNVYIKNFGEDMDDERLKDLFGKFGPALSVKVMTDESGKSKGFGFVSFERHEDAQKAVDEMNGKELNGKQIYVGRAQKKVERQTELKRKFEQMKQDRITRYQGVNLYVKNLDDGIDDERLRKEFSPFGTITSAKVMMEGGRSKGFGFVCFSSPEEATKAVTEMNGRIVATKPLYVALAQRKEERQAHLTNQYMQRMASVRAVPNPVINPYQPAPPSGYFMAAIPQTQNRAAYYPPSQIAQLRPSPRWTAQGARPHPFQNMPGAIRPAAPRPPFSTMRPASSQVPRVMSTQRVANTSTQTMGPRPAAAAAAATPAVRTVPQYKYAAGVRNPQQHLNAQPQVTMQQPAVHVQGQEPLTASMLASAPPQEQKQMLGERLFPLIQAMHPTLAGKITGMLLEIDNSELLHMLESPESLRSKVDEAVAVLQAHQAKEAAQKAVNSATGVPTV
# eIF4E 4G PPI = blocks eIF4E binding to eIF4G | P63073+Q04637 | TR-FRET eIF4E-eIF4GI(517-606) binding, 2 h | inhibition, % at 21.7 µM | 220,000 tested, 0.37% active;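 active means inhibition above about 30%, limit read from the data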;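 further: 0% = full FRET control wells and 100% = background wells lacking eIF4GI fragment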
# PABP FP inh = PABP-poly(A) binding inhibition; P11940; PABP-poly(A) RNA binding, fluorescence polarization; calls only at 35 µM; 290,000 tested, 1% active;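 further: calls also rest on retests at 20 µM and on dose response follow-up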
# eIF4H inh = inhibitors of RNA binding by human eIF4H; Q15056; eIF4H fluorescence polarization binding assay; inhibition, % at 35 µM; 290,000 tested, 0.94% active;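 further: calls also rest on retests at 20 µM and on dose response follow-up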
# * hit, by the source's call; i = inactive; ? = inconclusive; / = no result given; + = active, no number; [ ] = dose if it differs, or a comment. Most compounds without a hit are left out; they make up all but 1.5% or so of the library. Unless noted, how the calls were made is not given here.
SMILES,MLLE-PAM2 inh,eIF4E 4G PPI,PABP FP inh,eIF4H inh
O=C(NC(Sc1ccc(Cl)cc1)C(=O)O)c1ccccc1 (configuration not stated),39.8*,/,/,/
O=C(COC(=O)c1ccccc1Nc1cccc(C(F)(F)F)c1)NCc1ccco1,-16.1,2.0,i,54.1*
O=C(NCc1ccc(F)cc1)c1c2c(nc3ccccc13)CCC2,-24.7,35.9*,i,71.1*
C[C@H](O)[C@@H]1C(=O)N2CCc3c([nH]c4ccccc34)[C@@H]2C[C@@H]1N(C)Cc1ccc(Cl)cc1,2.1,/,/,/
Cc1ccc(C)n1-c1cc(S(=O)(=O)N2CCOCC2)ccc1N1CCCC1,1.2,-17.7,+,92.5*
Cc1ccc(C)n1-c1nccc(-c2ccco2)n1,-14.0,-0.1,+,54.3*
CCCNC(=O)c1ccc2c(=O)n(Cc3ccco3)c(=S)[nH]c2c1,-62.4,-7.0,+,91.4*
CCOC(=O)COc1cccc2c(=O)n(CC(N)=O)ccc12,8.4,-6.3,i,-2.3
CCCCCCCC[n+]1cccc(C(=O)N(CC)CC)c1,-9.0,-0.4,i,-2.2
Cc1ccc(Cn2c(=S)[nH]c3ccc(N4CCOCC4)cc3c2=O)o1,14.2,23.9,+,72.4*
c1ccc2ncc(-n3ccnc3)cc2c1,8.5,/,/,/
COc1ccc(CN=C(N)N=C(N)N)cc1Cl,23.3,6.7,i,3.3
O=C(CN1C(=O)/C(=C2\SC(=S)N(CCS(=O)(=O)O)C2=O)c2ccccc21)Nc1cccc(Br)c1,14.6,/,+,93.0*
COc1ccc(/C=C(\NC(=O)c2ccccc2)C(=O)N/N=C/c2ccncc2)cc1,9.9,7.0,i,-1.0
C#Cc1ccc([C@@H]2C=C(C(=O)NC3CC3)O[C@H](OCCCCO)C2)cc1,-1.3,97.4*,i,-7.5
O=C(OCc1cc(=O)n2c(n1)sc1ccccc12)c1ccc2c(=O)n3c(nc2c1)CCC3,-34.4,/,+,74.9*
CCC1CCCCN1CCCNS(=O)(=O)c1ccc2c(c1)oc(=O)n2C (configuration not stated),-6.2,/,+,67.0
CC(=O)C1=C(C)NC(SCC(N)=O)=C(C#N)C1CC(C)C (configuration not stated),12.3,-4.0,i,14.0
O=C(O)CCCN1C(=O)/C(=C/c2ccncc2)SC1=S,31.4,3.2,i,-9.3
COc1ccc(N/C=C\C(=O)c2ccc(C)cc2)cc1OC,-9.9,3.4,i,-0.2
CNc1ccc(Br)cc(C(=O)/C=C/c2ccc(OC)cc2OC)c1=O,-46.1,11.8,i,39.7
O=C1NNC(c2ccccc2)=N/C1=C\c1ccco1,-0.7,6.8,+,40.0
CCC(=O)Nc1ccc(C(=O)CSc2nnc(-c3ccccc3F)n2C2CC2)cc1,7.4,0.0,i,72.7*
N#Cc1c(NC(=S)NC(=O)Cc2cccs2)sc2c1CCCCC2,21.7,-0.9,i,2.4
CCCOC(=O)c1c(NC(=O)C2CCCO2)sc(C(=O)OC)c1C (configuration not stated),44.7*,-7.5,i,0.0
SMILES,MLLE-PAM2 inh,eIF4E 4G PPI,PABP FP inh,eIF4H inh
CCC(=O)NC(=S)Nc1c(C)cc(Br)cc1C,43.6*,-1.6,i,-5.7
Fc1cccc(CSc2ccc(-c3ccco3)nn2)c1,11.2,1.8,i,36.5
CCCCc1c(O)nc(SCC(=O)c2ccccc2)[nH]c1=O,38.9*,-0.1,i,-1.0
COc1ccc(C(=O)N/C(=C/c2ccco2)C(=O)N2CCCCCC2)cc1,-37.3,/,+,53.4
CS(=O)(=O)N1N=C(c2ccco2)CC1c1ccccc1 (configuration not stated),2.8,4.1,i,-1.2
Cc1ccc2c(CC(=O)OCc3cc(=O)n4c(n3)sc3ccccc34)coc2c1,-6.6,11.9,i,70.1*
CCC(C)(O)c1cnc(CC(C)C)c(=O)n1O (configuration not stated),10.2,/,/,/
CCn1c(CSc2nnc3ccccn23)nc2cc(C(=O)O)ccc21,30.9,-0.8,+,128.9*
O=C(c1ccccc1)c1sc(Nc2ccc3c(c2)OCO3)nc1-c1ccccc1,-15.7,/,/,/
COc1ccc(OC)c(N=c2ssnc2Cl)c1,9.9,-2.1,i,-16.6
Cc1cccc(C)c1NC(=O)C1CCCN1S(=O)(=O)c1ccccc1 (configuration not stated),-10.8,/,i,-15.8
Cc1ccn(C)c(=N)c1,-89.4,-0.9,+,+
COCCNC(=O)C1CCCN(C(=O)c2ccc(C(F)(F)F)nc2C)CC1 (configuration not stated),3.3,/,/,/
COc1cc2c(cc1NC(=O)c1ccc(C)c([N+](=O)[O-])c1)oc1ccccc12,-15.2,2.2,i,+
CCc1ccc(N=C2NC(=O)/C(=C/c3cc(OC)c(OC)c(OC)c3)S2)cc1,-3.8,/,i,3.6
O=C(/C=C/c1ccc(-c2ccccc2[N+](=O)[O-])o1)c1ccco1,52.0*,5.2,i,69.2
CN1/C(=C/C(=O)C2CCC2)Sc2ccccc21,33.8,-35.7,i,-4.6
Cc1c(C(=O)O)cccc1-c1ccc(/C=C2/NC(=O)N(c3ccccc3)C2=O)o1,6.1,-0.9,i,9.2
O=S(=O)(c1ccc2nc(-c3ccco3)c(-c3ccco3)nc2c1)N1CCOCC1,23.0,22.8,+,94.9*
Cc1ccc(S(=O)(=O)/N=C2\C=C(NS(=O)(=O)c3ccccc3)C(=O)c3ccccc32)cc1,5.7,/,/,/
O=C(Nc1ccc(S(=O)(=O)Nc2nccs2)cc1)c1ccc(F)c(S(=O)(=O)N2CCOCC2)c1,-53.7,-1.8,i,52.3*
CCOc1ccc(-c2csc(/C(C#N)=C\c3ccc(O)c([N+](=O)[O-])c3)n2)cc1,-24.6,6.0,i,58.2*
O=C(COc1cc(Cl)ccc1Cl)Nc1ccc2c(c1)CCC2,-12.4,-4.2,+,64.1*
Cc1cccc(C)c1NC(=O)Cn1cnc2c(=O)n(C)c(=O)n(C)c21,-0.4,8.7,i,-16.7
Cc1ccc(C)c(S(=O)(=O)N2CCN(C(=O)CCNS(=O)(=O)c3ccccc3)CC2)c1,-0.7,/,i,4.0
SMILES,MLLE-PAM2 inh,eIF4E 4G PPI,PABP FP inh,eIF4H inh
Cc1cc(=O)n2[nH]c(-c3ccsc3-n3c(C)ccc3C)cc2n1,-53.8,7.3,+,74.6*
Cc1ccc(C(=O)CNc2cccc([N+](=O)[O-])c2)cc1,41.2*,-1.5,i,52.4
CCN(CC)S(=O)(=O)c1ccc(NC(=O)[C@@H](NC(=O)c2cc(OC)cc(OC)c2)C(C)C)cc1,-10.2,3.5,i,14.4
O=C(NC(=S)Nc1cccnc1)c1cccs1,39.2*,-5.5,i,3.6
CCCC(=O)NC1=C(Cl)C(=O)c2ccccc2C1=O,41.5*,/,/,/
Cc1ccc(-c2nnn(CCC(=O)N3CCCCC3C)n2)cc1 (configuration not stated),0.6,-0.7,i,-7.5
CC1(C(=O)NS(=O)(=O)C2CC2)CCCN(C(=O)C2(c3ccc(Cl)cc3)CCCC2)C1 (configuration not stated),-5.3,/,/,/
C/C(=N\Nc1nc2ccccc2c(=O)n1O)c1ccco1,6.6,/,i,78.7*

# Screening results deposited in PubChem by several laboratories.
